From PubChem BioAssay (Tox21)
Inconclusive results are not listed. A call without a number means that no potency is given here. Calls of active or inactive are those of the source. The call rests on the fitted dose curve.

molecular target: Acetylcholinesterase (Homo sapiens) (UniProt P22303); assay: Acetylcholinesterase (AChE) small molecule antagonists: colormetric cell-based qHTS assay (AID 1347395); conditions: SH-SY5Y cells AChE activity, colorimetric (Ellman); series mostly up to 115 µM; further: nearly all actives have a fitted effect of over 30% in size
Sequence (P22303 whole entry, looked up): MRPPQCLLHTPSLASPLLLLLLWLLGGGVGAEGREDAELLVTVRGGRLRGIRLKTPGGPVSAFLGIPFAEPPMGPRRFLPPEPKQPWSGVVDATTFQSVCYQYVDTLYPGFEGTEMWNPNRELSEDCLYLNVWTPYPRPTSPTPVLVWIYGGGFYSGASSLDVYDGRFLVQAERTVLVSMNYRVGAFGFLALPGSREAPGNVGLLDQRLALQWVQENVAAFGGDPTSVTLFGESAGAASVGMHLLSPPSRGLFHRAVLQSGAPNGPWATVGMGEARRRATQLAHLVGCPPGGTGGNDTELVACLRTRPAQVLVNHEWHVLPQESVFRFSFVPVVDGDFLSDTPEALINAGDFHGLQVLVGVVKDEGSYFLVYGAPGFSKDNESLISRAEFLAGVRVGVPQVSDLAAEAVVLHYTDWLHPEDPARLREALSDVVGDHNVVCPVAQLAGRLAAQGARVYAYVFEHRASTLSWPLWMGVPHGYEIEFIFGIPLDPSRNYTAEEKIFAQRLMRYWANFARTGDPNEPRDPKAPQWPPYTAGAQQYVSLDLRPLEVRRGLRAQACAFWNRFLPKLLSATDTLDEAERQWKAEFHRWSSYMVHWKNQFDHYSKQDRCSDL
Method in brief: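 In this cell-based qHTS, attached SH-SY5Y cells were treated with test chemicals for 30 min, after which acetylthiocholine hydrolysis was followed by DTNB colour development over 90 min at 37 C.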
Potency means the concentration at half of the fitted maximal effect.

Row | Compound | Potency | activity, negative = inhibition
1 | CC(C)CC(=O)OCc1ccccc1 | inactive | 
2 | CN1CCc2cccc3c2[C@H]1Cc1ccc(O)c(O)c1-3 | 64 µM (active) | 
3 | COC(C)CCO (stereo not given) | inactive | 
4 | Nc1c(Cl)cc(Cl)cc1[N+](=O)[O-] | inactive | 
5 | c1ccc(CSCc2ccccc2)cc1 | inactive | 
6 | O=C(Nc1ccccc1SSc1ccccc1NC(=O)c1ccccc1)c1ccccc1 | inactive | 
7 | c1ccc2c(c1)c1cccc3ccc4cccc2c4c31 | inactive | 
8 | COC(=O)CC(=O)C(C)(C)C | inactive | 
9 | CC(CO)(CO)C(=O)O | inactive | 
10 | CCCCCCCC/C=C\CCCCCCCCN | inactive | 
11 | C[C@@H]1CN(c2c(F)c(N)c3c(=O)c(C(=O)O)cn(C4CC4)c3c2F)C[C@H](C)N1 |  | 1.94% [at 23.6 µM] (inactive)
12 | CC[C@H](C)C(=O)O[C@H]1C[C@H](O)C=C2C=C[C@H](C)[C@H](CC[C@@H](O)C[C@@H](O)CC(=O)O)[C@H]21 | inactive | 
13 | CC(C)(N)CO | inactive | 
14 | OCCCCCCCl | inactive | 
15 | CSc1ccc2c(c1)N(CCC1CCCCN1C)c1ccccc1S2 (stereo not given) | 70.7 µM (active) | 
16 | COC(=O)CCC(=O)OC | inactive | 
17 | CC(O)c1ccccc1 (stereo not given) | inactive | 
18 | O=C(O)CNC(=O)c1ccc(CO)o1 | inactive | 
19 | O=Cc1ccc(O)c(O)c1O | inactive | 
20 | COC(CC(C)CCCC(C)(C)O)OC (stereo not given) | inactive | 

Row | Compound | Potency | activity, negative = inhibition
21 | CC(C)OP(=O)(CP(=O)(OC(C)C)OC(C)C)OC(C)C | inactive | 
22 | CC(C)N=C(N)/N=C(\N)Nc1ccc(Cl)cc1 | inactive | 
23 | c1ccc2nccnc2c1 | inactive | 
24 | CCc1nnc(NS(=O)(=O)c2ccc(N)cc2)s1 | inactive | 
25 | CC(CC=O)CCCC(C)(C)O (stereo not given) | inactive | 
26 | CC(O)C(CO)C(C)O (stereo not given) | inactive | 
27 | CCO[Si](CCCN)(OCC)OCC | inactive | 
28 | O=C(CS)Nc1ccccc1 | inactive | 
29 | C=CCCCCCCCCC=O | inactive | 
30 | CCOC(=O)[C@H](CCc1ccccc1)N[C@@H](C)C(=O)N1Cc2ccccc2C[C@H]1C(=O)O | inactive | 
31 | CCOCCOCC | inactive | 
32 | O=Cc1ccc(Cl)c(Cl)c1 | inactive | 
33 | COS(C)(=O)=O | inactive | 
34 | O=C(O)c1[nH]n(-c2ccc(S(=O)(=O)O)cc2)c(=O)c1N=Nc1ccc(S(=O)(=O)O)cc1 | inactive | 
35 | CC(=O)[C@@]1(O)CC[C@H]2[C@@H]3C[C@H](C)C4=CC(=O)CC[C@]4(C)[C@H]3CC[C@@]21C | inactive | 
36 | CC(C)NCC(O)c1cc(O)cc(O)c1 (stereo not given) | inactive | 
37 | C#C[C@]1(O)CC[C@H]2[C@@H]3CCc4cc(OC)ccc4[C@H]3CC[C@@]21C | inactive | 
38 | CC(C)COC(=O)CCCCC(=O)OCC(C)C | inactive | 
39 | CCCCC(CC)CN1C(=O)C2C3C=CC(C3)C2C1=O (stereo not given) | inactive | 
40 | CCC1COC(=O)O1 (stereo not given) | inactive | 
